Where “and” joins values, the source holds several entries; their conditions need not be identical. Equal entries are not always repeated. Compounds without any hit were thinned out: in the full panel of roughly 83,000, 20% have a hit.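 Percent growth is the endpoint: 0 to 100 indicates growth inhibition (40 means 60% inhibition), 0 means no net growth, and negative values indicate cell death.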 Calls of active or inactive are those of the source.

In the first experiment the test system is UO-31 renal. The experiment can be described thus: NCI-60 one-dose screen, 48 h (100 = growth as untreated, 0 = no growth, -100 = all killed). The following applies: 4.75 µM. As for the experimental part: Growth inhibition of the UO-31 human tumor cell line is measured as a screen for anti-cancer activity. Cells are grown in 96 well plates and exposed to the test compound for 48 hours. Compounds are tested at a single concentration, which is 10^-5 M for most compounds. The reported endpoint is percent growth (GI% or GIPRCNT), where numbers from 0 - 100% represent growth inhibition, and numbers from -100% - 0 represent cell death. For example, a value of 40 represents 60% growth inhibition. A value of 0 means no net growth occurred over the course of the experiment. A value of -40 indicates 40% of cells at the beginning of the experiment died by the end of the experiment. A value of -100 means all cells are dead at the end of the experiment.
NCI-60 Human Tumor Cell Lines Screen was performed using the standard one-dose NCI protocol, which is described in more detail at https://dtp.cancer.gov/discovery_development/nci-60/default.htm.
Compounds with GIPRCNT values below 10 were considered active. Activity score was based on GIPRCNT using the following formula: […]
Score is 0 for GIPRCNT values of 100 or above, 50 for GIPRCNT values of 0, and 100 for GIPRCNT values of -100.
Take `CC(=O)OCC1OC([S-])C(OC(C)=O)C(OC(C)=O)C1OC(C)=O.[Au+].c1ccc(CN2[CH-]N(Cc3ccccc3)C(c3ccccc3)=C2c2ccccc2)cc1`: the growth was 3.56% (active).

The same experiment, now with this note: 10 µM.
Turning to `CC(=O)OCC1OC([S-])C(OC(C)=O)C(OC(C)=O)C1OC(C)=O.[Au+].c1ccc(CN2[CH-]N(Cc3ccccc3)C(c3ccccc3)=C2c2ccccc2)cc1`, the growth was -70.5% (active).

Staying with this experiment, now noted: 10 µM unless noted.
As for `O=C1CCCCC1CN1CCCCC1` (stereo not given), the growth was 88.7% (inactive).

As to `COc1cc2c(cc1OC)-c1c3c(cc4c1[C@@H](C2)N(C)CC4)OCO3`, the growth is 9.51% (active).

For `C=CC[PH+](c1ccccc1)c1ccccc1.C=CC[PH+](c1ccccc1)c1ccccc1.[Pt+2].[S-]c1nc2ccccc2[nH]1.[S-]c1nc2ccccc2[nH]1`, the growth is 35.2% (inactive).

Turning to `C=CC1CN2CCC1CC2C(O)c1ccnc2ccccc12` (stereo not given), the growth is 67% (inactive).

With `CN(C)c1ccc(C=C2C(=O)NC(=O)NC2=O)cc1`, the growth is 92.9% (inactive).

`Nc1ccc(P(=O)(O)O)cc1`: the growth was 90.8% (inactive) and 91.8% (inactive).

Take `O=C(CCCN1CCC2(CC1)C(=O)NCN2c1ccccc1)c1ccc(F)cc1`: the growth was 77.1% (inactive) and 66% (inactive).

As for `CC[C@H](C)[C@H](NC(=O)c1cnccn1)C(=O)N(C)[C@H](C[C@@H](OC(C)=O)c1nc(C(=O)N[C@@H](Cc2ccccc2)C[C@H](C)C(=O)OC)cs1)C(C)C`, the growth was 40.7% (inactive).

Take `O=[N+]([O-])c1c(Cl)cc(Cl)c([N+](=O)[O-])c1Cl`: the growth was 151% (inactive).

`CC1OC(=O)C(C(C)C)NC(=O)C(C(C)C)OC(=O)C(C(C)C)NC(=O)C(C)OC(=O)C(C(C)C)NC(=O)C(C(C)C)OC(=O)C(C(C)C)NC(=O)C(C)OC(=O)C(C(C)C)NC(=O)C(C(C)C)OC(=O)C(C(C)C)NC1=O` (stereo not given): the growth is 6.58% (active).

With `CC/C(Cc1ccccc1)=C(\c1ccc(OCCN2CCCC2)cc1)c1ccc(OC(=O)NCc2ccccc2)cc1`, the growth is 33.8% (inactive).

Turning to `Nc1ccc(S(=O)(=O)F)cc1`, the growth is 86.3% (inactive).

Take `CC(C)COC(=O)Cc1ccccc1`: the growth was 102% (inactive).

Take `O=NN(c1ccccc1)c1ccccc1`: the growth was 96% (inactive).

Regarding `CCCCCCCCCCCCCCCC[n+]1ccccc1`, the growth was -28% (active) and 11.7% (inactive).

As for `O=C(O)c1cc([N+](=O)[O-])cc([N+](=O)[O-])c1`, the growth is 92% (inactive).

With `Nc1nc(=S)nc(N)[nH]1`, the growth was 74.1% (inactive).

Take `CC(=O)OC1CC2(O)C(CCC3(C)C(c4ccc(=O)oc4)CCC32O)C2(C)CCC(OC3OC(CO)C(O)C(O)C3O)C=C12` (stereo not given): the growth is -80.8% (active).

Turning to `O=C(O)C(O)c1ccc(Cl)cc1` (stereo not given), the growth was 99.6% (inactive) and 87.7% (inactive).

For the compound `N#CCN(CC#N)[N+](=O)[O-]`, the growth is 101% (inactive).

Consider `Cc1cc[n+](CCc2ccccc2)cc1`, for which the growth is 57.8% (inactive) and 85.1% (inactive).

For the compound `C[C@@]12CCCc3coc(c31)C(=O)c1cc3c(cc12)C(=O)C1=C(NCCS1(=O)=O)C3=O`, the growth is 35.7% (inactive).

Turning to `CC[C@H](C)[C@H](NC(=O)C12CC(NC)(C1)C2)C(=O)N(C)[C@H](C[C@@H](OC(C)=O)c1nc(C(=O)N[C@@H](Cc2ccccc2)C[C@H](C)C(=O)OC)cs1)C(C)C`, the growth is 40.7% (inactive).

Turning to `C/C=C(/C)C(=O)O[C@H]1CC[C@@]2(C)[C@@H]3CC[C@H]4[C@]5(O)C[C@H](O)[C@@]6(O)[C@@H](CN7C[C@@H](C)CC[C@H]7[C@@]6(C)O)[C@]5(O)C[C@@]42O[C@@]13O`, the growth was 81% (inactive).

As for `CC(=O)c1cccc(S(=O)(=O)F)c1`, the growth is 83% (inactive).

Consider `CN1C2CCC1[C@@H](COC(=O)c1ccccc1)[C@@H](O)C2` (stereo not given in full), for which the growth is 91.8% (inactive).

For `O=c1[nH]c(=O)[nH]c(=O)[nH]1`, the growth is 95.3% (inactive).

As for `CCCCCCCCCCCCCCCCCC1OCC(COC(=O)O[C@@H](C(=O)O[C@H]2C[C@@]3(O)[C@@H](OC(=O)c4ccccc4)[C@@H]4[C@]5(OC(C)=O)CO[C@@H]5C[C@H](O)[C@@]4(C)C(=O)[C@H](OC(C)=O)C(=C2C)C3(C)C)[C@@H](NC(=O)c2ccccc2)c2ccccc2)O1` (stereo not given in full), the growth is 107% (inactive).

`O=S(OO)c1cc(Cl)c(O)c(Cl)c1` (stereo not given): the growth is 84.2% (inactive).

On to `O=C/C=C/c1ccco1`, for which the growth was 88.9% (inactive).

Consider `O=C(O)CNCP(=O)(O)O`, for which the growth is 72.8% (inactive).

As for `CCC1(CCSC#N)C(=O)NC(=O)NC1=O`, the growth is 87% (inactive).

As to `CO[C@H]1[C@H](O[C@@H]2C[C@@H]3C/C=C/C(=O)O[C@@H](CO)C[C@H](O)[C@@H]4C[C@H](C)[C@H](C/C=C\C=C\[C@H](C)C[C@H](C2)O3)O4)O[C@@H](C)[C@H](O)[C@H]1O`, the growth is 33.3% (inactive).

Take `COc1ccc2c(c1)C1(C)CCN(C)CC(C1)C2O` (stereo not given): the growth was 86.9% (inactive).

Regarding `CNC(=O)O/N=C(\SC)C(=O)N(C)C`, the growth was 93.1% (inactive).

Consider `c1ccc2c(c1)O[As](O[As]1Oc3ccccc3O1)O2`, for which the growth is 32.2% (inactive).

Consider `O=C(O)c1ccccc1N(CCO)CCCl`, for which the growth is 88.2% (inactive).

`O=C1NC(=O)C(=Cc2ccccc2)C(=O)N1`: the growth was 93.5% (inactive).

The values above are taken from PubChem BioAssay (NCI).
